NF-kB reporter data for 39 molecules are collected here from the supplement of paper PMC10646978.

± gives the standard deviation.

One experiment concerns RAW-Dual (murine macrophage reporter line). Kind of experiment: NF-kB reporter (SEAP) activity fold change vs agonist alone; higher = enhanced NF-kB activity. As to conditions: modulator concentration 10 µM; agonist: CpG ODN 1826 0.5 ug/mL. The essentials:
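Overnight stimulation with a PRR agonist followed pre-incubation for 1 hour at 37 °C with compound at 10 μM final. This was done in RAW-Dual murine macrophage reporter cells seeded at 50 000 per well in 384-well plates. NF-κB (SEAP, QUANTI-Blue absorbance at 620 nm) and IRF (Lucia luciferase, QUANTI-Luc luminescence) were read from the supernatant. Each reporter's fold change relative to the mean agonist-only control on the same plate was averaged over replicate plates.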
For `Cc1c(C#N)sc2nc(-c3ccccc3)nc(N=CN(C)C)c12`, the NF-kB reporter was 1.01 ± 0.086.

For the molecule `CCC[C@@H]1C[C@@H](C(=O)N[C@@H]([C@H]2O[C@H](SC)[C@H](OP(=O)(O)O)[C@@H](O)[C@H]2O)[C@H](C)Cl)N(C)C1`, the NF-kB reporter was 0.953 ± 0.08. Consider `Cc1nc2n(c(=O)c1CCN1CCC(c3noc4cc(F)ccc34)CC1)CCCC2O` (stereo not given), for which the NF-kB reporter is 1.11 ± 0.27. Consider `Cc1cc(C(=O)O)n[nH]1`, for which the NF-kB reporter was 1.01 ± 0.077.

In the case of `N=C(N)Nc1ccc(Cl)cc1`, the NF-kB reporter stood at 1.02 ± 0.1. As to `COC(=O)C1=CN(CC2CCCO2)C=C(C(=O)OC)C1c1ccc(Cl)cc1` (stereo not given), the NF-kB reporter came to 0.999 ± 0.19. As for `COc1ccc(OC)c(Nc2nc(-c3c(C)nc4ncccn34)cs2)c1`, the NF-kB reporter is 2.14 ± 0.18. The same measure, in the same setting: under `Nc1ncn([C@@H]2O[C@H](CO)[C@@H](O)[C@H]2O)c(=O)n1` stands 1.55 ± 0.066; under `O=Cc1ccc(OCc2cccc([N+](=O)[O-])c2)c(Br)c1`, 0.777 ± 0.091; under `C=C(C)COc1ccc(-c2ncncc2-c2ccccc2)c(O)c1`, 1.08 ± 0.18. As for `CC(=O)c1ccc(NC(=O)c2ccccc2C(=O)O)cc1`, the NF-kB reporter amounted to 1.27 ± 0.12. Regarding `O=c1ccc2cc(O)c(O)cc2o1`, the NF-kB reporter worked out at 1.34 ± 0.34. With `Cc1ccsc1C(=CCCN1CCC[C@@H](C(=O)O)C1)c1sccc1C`, the NF-kB reporter was found to be 1.06 ± 0.084. Take `Br.CCCc1cc(-c2nc(-c3ccc(C)cc3)cs2)ccn1`: the NF-kB reporter was determined as 1.09 ± 0.18.

Take `CCCCc1oc2ccccc2c1C(=O)c1cc(I)c(OCCN(CC)CC)c(I)c1.Cl`: the NF-kB reporter is 0.471 ± 0.038. For `CNC1CCC(c2ccc(Cl)c(Cl)c2)c2ccccc21.Cl` (stereo not given), the NF-kB reporter is 0.571 ± 0.096. On the same count and under the same terms, under `CN(C)CC/C=C1/c2ccccc2Sc2ccc(Cl)cc21` stands 0.942 ± 0.058; under `c1ccc(-c2ccc(C(c3ccccc3)n3ccnc3)cc2)cc1` (stereo not given), 0.825 ± 0.097; under `Cc1[nH]c2ccccc2c1CCNCc1ccc(/C=C/C(=O)NO)cc1`, 0.22 ± 0.015. On the same count and under the same terms, under `O=C(Nc1ccc(Br)cc1)c1cccc(S(=O)(=O)NC2CCCCC2)c1` stands 0.746 ± 0.057; under `CCC(C(=O)N1CCC2(CC1)CC2(F)F)c1ccccc1` (stereo not given), 1.08 ± 0.069.

Still in this experiment, the particulars now being: modulator concentration 10 µM; agonist: LPS 0.1 ug/mL.
Regarding `Cc1ccc(F)c(NC(=O)Nc2ccc(-c3cccc4[nH]nc(N)c34)cc2)c1`, the NF-kB reporter was 0.758 ± 0.2. On to `CCN(CC)C(=O)N1CCN(C)CC1.O=C(O)CC(O)(CC(=O)O)C(=O)O`, for which the NF-kB reporter turned out to be 0.975 ± 0.18.

As for `O=S(=O)(Nc1ccnc2ccccc12)c1ccccc1`, the NF-kB reporter is 0.88 ± 0.066.

For `CC(C)C(=O)c1c(C(C)C)nn2ccccc12`, the NF-kB reporter was 1.2 ± 0.086. Consider `CCC1OC(=O)C(C)C(OC2CC(C)(OC)C(O)C(C)O2)C(C)C(OC2OC(C)CC(N(C)C)C2O)C(C)(O)CC(C)CN(C)C(C)C(O)C1(C)O` (stereo not given), for which the NF-kB reporter came to 1.1 ± 0.07. Consider `O=C(Nc1ccc(NS(=O)(=O)c2ccccc2)cc1)c1ccco1`, for which the NF-kB reporter was determined as 0.922 ± 0.13. With `O=C(CSC1CC(=O)N(c2ccc(C(=O)O)cc2)C1=O)Nc1ccc(F)cc1` (stereo not given), the NF-kB reporter stood at 0.967 ± 0.14.

Regarding `CC1ON(c2ccc(Cl)c(Cl)c2)C(=O)NC1=O` (stereo not given), the NF-kB reporter was found to be 0.886 ± 0.065. Consider `CCN(CC)c1ccc(C=NNc2cc(N3CCOCC3)nc(N3CCOCC3)n2)cc1`, for which the NF-kB reporter turned out to be 1.03 ± 0.11. For the molecule `COC(CNS(=O)(=O)c1ccccc1Br)c1ccc(C)s1` (stereo not given), the NF-kB reporter was 1.05 ± 0.095. As for `CN(C)CC/C=C1\c2ccccc2COc2ccccc21.Cl`, the NF-kB reporter amounted to 1.06 ± 0.15. As to `O=c1cccnn1CC1CN(c2ncc(Br)cn2)C1`, the NF-kB reporter was determined as 1.08 ± 0.072. `CCOC(=O)C1=C(C)NC(C)=C(C(=O)OCC)C1c1ccc(F)cc1`: the NF-kB reporter was determined as 0.729 ± 0.059. As for `C#CCCCCCCCCCCCC(O)CC(O)COC(C)=O` (stereo not given), the NF-kB reporter came out at 1.06 ± 0.055. For `O=C(O)c1nn(-c2ccccc2)c(=O)c2ccccc12`, the NF-kB reporter is 1.1 ± 0.099. Consider `Cc1nnc(C(=O)NC(C)(C)c2nc(C(=O)NCc3ccc(F)cc3)c(O)c(=O)n2C)o1`, for which the NF-kB reporter worked out at 1.09 ± 0.13. As to `OC(Cn1cncn1)(Cn1cncn1)c1ccc(F)cc1F`, the NF-kB reporter is 0.967 ± 0.066. In the case of `Cn1c(=O)[nH]c2nnc(-c3cccnc3)nc2c1=O`, the NF-kB reporter is 0.961 ± 0.084. As for `Cc1c(C#N)sc2nc(-c3ccccc3)nc(N=CN(C)C)c12`, the NF-kB reporter worked out at 1.05 ± 0.095. As for `CCC[C@@H]1C[C@@H](C(=O)N[C@@H]([C@H]2O[C@H](SC)[C@H](OP(=O)(O)O)[C@@H](O)[C@H]2O)[C@H](C)Cl)N(C)C1`, the NF-kB reporter turned out to be 0.954 ± 0.059. Regarding `Cc1nc2n(c(=O)c1CCN1CCC(c3noc4cc(F)ccc34)CC1)CCCC2O` (stereo not given), the NF-kB reporter worked out at 1.14 ± 0.071. For `Cc1cc(C(=O)O)n[nH]1`, the NF-kB reporter is 0.891 ± 0.15. For the molecule `N=C(N)Nc1ccc(Cl)cc1`, the NF-kB reporter was determined as 1.05 ± 0.067. Take `COC(=O)C1=CN(CC2CCCO2)C=C(C(=O)OC)C1c1ccc(Cl)cc1` (stereo not given): the NF-kB reporter is 0.992 ± 0.11. For the molecule `COc1ccc(OC)c(Nc2nc(-c3c(C)nc4ncccn34)cs2)c1`, the NF-kB reporter was determined as 1.35 ± 0.12. Take `Nc1ncn([C@@H]2O[C@H](CO)[C@@H](O)[C@H]2O)c(=O)n1`: the NF-kB reporter turned out to be 0.569 ± 0.045.

In the case of `O=Cc1ccc(OCc2cccc([N+](=O)[O-])c2)c(Br)c1`, the NF-kB reporter worked out at 0.737 ± 0.057. Still for that read-out and setting: under `C=C(C)COc1ccc(-c2ncncc2-c2ccccc2)c(O)c1` stands 0.985 ± 0.088. Same read-out and setting: the result for `CC(=O)c1ccc(NC(=O)c2ccccc2C(=O)O)cc1` reads 1.14 ± 0.1; that for `O=c1ccc2cc(O)c(O)cc2o1`, 0.878 ± 0.044; that for `Cc1ccsc1C(=CCCN1CCC[C@@H](C(=O)O)C1)c1sccc1C`, 1.06 ± 0.053. On the same count and under the same terms, under `Br.CCCc1cc(-c2nc(-c3ccc(C)cc3)cs2)ccn1` stands 1.24 ± 0.12. `CCCCc1oc2ccccc2c1C(=O)c1cc(I)c(OCCN(CC)CC)c(I)c1.Cl`: the NF-kB reporter is 0.988 ± 0.12. For `CNC1CCC(c2ccc(Cl)c(Cl)c2)c2ccccc21.Cl` (stereo not given), the NF-kB reporter came out at 0.765 ± 0.097. Turning to `CN(C)CC/C=C1/c2ccccc2Sc2ccc(Cl)cc21`, the NF-kB reporter was found to be 1.02 ± 0.085. Regarding `c1ccc(-c2ccc(C(c3ccccc3)n3ccnc3)cc2)cc1` (stereo not given), the NF-kB reporter came out at 0.893 ± 0.083. For `Cc1[nH]c2ccccc2c1CCNCc1ccc(/C=C/C(=O)NO)cc1`, the NF-kB reporter turned out to be 1.58 ± 0.1.

Consider `O=C(Nc1ccc(Br)cc1)c1cccc(S(=O)(=O)NC2CCCCC2)c1`, for which the NF-kB reporter came out at 0.846 ± 0.076. As to `CCC(C(=O)N1CCC2(CC1)CC2(F)F)c1ccccc1` (stereo not given), the NF-kB reporter turned out to be 1.08 ± 0.098.
